These results are taken from PubChem BioAssay (NCATS).

Test [1] in a line: Cytotoxicity counterscreen for inhibitors of SARS-CoV-2 cell entry (AID 1645845). Also: nearly all actives have a fitted effect of over 50% in size. The essentials: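 Counterscreen run in the same HEK293-ACE2 line as the pseudotyped-particle entry assay, without particles. Viability after 48 h at 37 C was read as ATP luminescence, scaled between cell-containing and cell-free wells.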
A short description of test [2]: Primary qHTS to identify inhibitors of SARS-CoV-2 cell entry (AID 1645846). Also: nearly all actives have a fitted effect of over 45% in size. Also: potency is read from the fitted curve at half-maximal effect. The procedure, abridged: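 Luminescence readout (Bright-Glo luciferase) 48 h after pseudoparticle addition. HEK293-ACE2 cells, 1500/well; compound pre-incubation 1 h; Normalized to spike PP and bald PP.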
The target of test [3] is Papain (Carica papaya) (UniProt P00784). The experiment in a line: Primary qHTS assay for inhibitors of the protease papain (AID 1645873; active = well fitted curve in the direction sought with a large enough effect; an effect the other way counts as inactive or inconclusive;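 also: papain turnover of Z-FR-AMC read as the AMC fluorescence gain over 10 min; % is scaled to controls: 0 for no effect and ±100 for the full control effect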).
Papain (Carica papaya), sequence (P00784 whole entry, looked up, the tested form may be a part): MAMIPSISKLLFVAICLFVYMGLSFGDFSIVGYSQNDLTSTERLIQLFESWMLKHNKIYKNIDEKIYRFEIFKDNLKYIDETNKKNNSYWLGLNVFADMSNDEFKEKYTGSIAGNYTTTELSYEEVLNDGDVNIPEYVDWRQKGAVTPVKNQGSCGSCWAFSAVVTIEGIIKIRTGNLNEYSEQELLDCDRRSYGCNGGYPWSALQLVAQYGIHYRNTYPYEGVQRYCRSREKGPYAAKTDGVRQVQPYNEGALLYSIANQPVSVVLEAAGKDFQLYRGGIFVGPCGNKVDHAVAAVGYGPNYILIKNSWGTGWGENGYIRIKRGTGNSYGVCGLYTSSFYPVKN
Test [4] can be described thus: Primary qHTS for inhibitors of nuclear receptor binding SET domain protein 2 (NSD2) in an RCH-ACV wild type WT cells (2C) (AID 1645877; active = well fitted curve in the direction sought with a large enough effect; an effect the other way counts as inactive or inconclusive; also: nearly all actives have a fitted effect of over 70% in size; also: potency is read from the fitted curve at half-maximal effect).
Test [5] in a line: Primary qHTS for inhibitors of nuclear receptor binding SET domain protein 2 (NSD2) in an isogenic RCH-ACV NSD2 p.E1099K mutant (9B) (AID 1645876; active = well fitted curve in the direction sought with a large enough effect; an effect the other way counts as inactive or inconclusive; also: nearly all actives have a fitted effect of over 70% in size).
The mark [6] stands for this setting: activity change, negative = inhibition: at 57.1 µM (top of the series) unless noted.

SMILES strings stand for the structures. Several values for one entry are separate records, joined by “and”; a condition that tells them apart may be missing. Identical values can stand only once. Inconclusive results are not listed. Activity calls are given as the source filed them. Unless noted, calls follow the shape of the full dose curve.

`CN/C(=C\[N+](=O)[O-])NCCSCc1ccc(CN(C)C)o1`: the Potency result in test [1] and in test [2] (setting [6]) was “inactive” in each case.

Take `NC[C@H](O)c1ccc(O)c(O)c1`: the Potency result in test [1] is “inactive”. Besides, the activity change, negative = inhibition in test [2] (setting [6]) is 4.91% and -20.6%.

Take `NC(=Nc1ccccc1)Nc1ccccc1`: in test [1], the Potency result was “inactive”. For the same molecule, in test [2] (setting [6]), the activity change, negative = inhibition was 1.43%.

With `Nc1nnc(-c2cccc(Cl)c2Cl)c(N)n1`, the Potency result in test [1] and in test [2] (setting [6]) was “inactive” in each case.

Regarding `CC(C)c1c(C(=O)Nc2ccccc2)c(-c2ccccc2)c(-c2ccc(F)cc2)n1CC[C@@H](O)C[C@@H](O)CC(=O)O`, the Potency result in test [1] is “inactive”. The activity change, negative = inhibition in test [2] (setting [6]) is -13%.

As for `CC/C=C(\C(=O)N[C@@H]1C(=O)N2C(C(=O)OCOC(=O)C(C)(C)C)=C(COC(N)=O)CS[C@H]12)c1csc(N)n1`, in test [1], the Potency entry was “inactive”. The activity change, negative = inhibition in test [2] (setting [6]) was -26.6%.

Regarding `O=c1[nH]cnc2c1ncn2[C@H]1CC[C@@H](CO)O1`, the Potency entry in test [1] and in test [2] (setting [6]) was “inactive” throughout.

Regarding `O=C(O)COCCN1CCN(C(c2ccccc2)c2ccc(Cl)cc2)CC1` (stereo unspecified), the Potency entry in test [1] was “inactive”. The activity change, negative = inhibition in test [2] (setting [6]) was -14.4%.

On to `Cc1cc2c(s1)Nc1ccccc1N=C2N1CCN(C)CC1`, for which, in test [1], the Potency entry is “inactive”. Also, the activity change, negative = inhibition in test [2] (setting [6]) was -19.8%.

For the molecule `COc1ccc(OC)c(C(O)CNC(=O)CN)c1` (stereo unspecified), the Potency entry in test [1] is “inactive”. Also, in test [2] (setting [6]), the activity change, negative = inhibition is -24%.

For the molecule `CCC[C@H](N[C@@H](C)C(=O)N1[C@H](C(=O)O)C[C@@H]2CCCC[C@@H]21)C(=O)OCC`, the Potency result in test [1] and in test [2] (setting [6]) was “inactive” each time.

With `Cc1ccc(-c2cc(C(F)(F)F)nn2-c2ccc(S(N)(=O)=O)cc2)cc1`, the Potency entry in test [1] is “inactive”. In test [2] (setting [6]), the activity change, negative = inhibition was -19.2%.

Consider `CC(C)NCC(O)COc1ccc(CCOCC2CC2)cc1` (stereo unspecified), for which, in test [1], the Potency result is “inactive”. For the same molecule, the activity change, negative = inhibition in test [2] (setting [6]) was -14.6% and -1.57%.

Turning to `CNCCc1ccccn1`, the Potency entry in test [1] and in test [2] (setting [6]) was “inactive” in each case.

In the case of `Nc1[nH]c(=O)ncc1F`, the Potency entry in test [1] was “inactive”. Also, the activity change, negative = inhibition in test [2] (setting [6]) was -21.9% and -13.2%.

In the case of `Nc1nc(F)nc2c1ncn2[C@@H]1O[C@H](CO)[C@@H](O)[C@@H]1O`, in test [1], the Potency result is “inactive”. Further, in test [2] (setting [6]), the activity change, negative = inhibition is 3.89% and -17.8%.

In the case of `Nc1nc2c(ncn2COC(CO)CO)c(=O)[nH]1`, in test [1], the Potency result is “inactive”. Moreover, the activity change, negative = inhibition in test [2] (setting [6]) is -11.4% and -3.55%.

In the case of `Cn1cnc2c(F)c(Nc3ccc(Br)cc3Cl)c(C(=O)NOCCO)cc21`, in test [1], the Potency result is “inactive”. Also, the activity change, negative = inhibition in test [2] (setting [6]) was -32.9%.

Take `CCCNC(=O)NS(=O)(=O)c1ccc(Cl)cc1`: the Potency result in test [1] and in test [2] (setting [6]) was “inactive” in each case.

As to `CCOc1ccccc1OCCN[C@H](C)Cc1ccc(OC)c(S(N)(=O)=O)c1`, the Potency entry in test [1] is “inactive”. The activity change, negative = inhibition in test [2] (setting [6]) was -21.5%.

On to `CN(C)CCOC(C)(c1ccccc1)c1ccccn1` (stereo unspecified), for which, in test [1], the Potency result is “inactive”. Further, in test [2] (setting [6]), the activity change, negative = inhibition was determined as 2.27%.

With `C1N2CN3CN1CN(C2)C3`, the Potency entry in test [1] and in test [2] (setting [6]) was “inactive” each time.

As for `Oc1cn2c(n1)Nc1ccc(Cl)c(Cl)c1C2`, the Potency result in test [1] and in test [2] (setting [6]) was “inactive” each time.

As for `Nc1cccc2c1CN(C1CCC(=O)NC1=O)C2=O` (stereo unspecified), the Potency result in test [1] and in test [2] (setting [6]) was “inactive” throughout.

`NC(=O)N1c2ccccc2CC(=O)c2ccccc21`: the Potency entry in test [1] and in test [2] (setting [6]) was “inactive” throughout.

Consider `CCOC(=O)[C@H](CCc1ccccc1)N[C@@H](C)C(=O)N1Cc2cc(OC)c(OC)cc2C[C@H]1C(=O)O`, for which, in test [1], the Potency result is “inactive”. In addition, in test [2] (setting [6]), the activity change, negative = inhibition is -29.2%.

Consider `CC(C)(C#N)c1cc(Cn2cncn2)cc(C(C)(C)C#N)c1`, for which the Potency result in test [1] and in test [2] (setting [6]) was “inactive” each time.

`COc1ccccc1OCCNCC(O)COc1cccc2[nH]c3ccccc3c12` (stereo unspecified): in test [1], the Potency result is “inactive”. For the same molecule, the Potency in test [2] (setting [6]) was 22.4 µM (active).

Consider `CCCC(CCC)C(=O)O`, for which the Potency entry in test [1] and in test [2] (setting [6]) was “inactive” throughout. Moreover, the activity change, negative = inhibition in test [2] (setting [6]) was -12.6%.

As to `Cc1ccc(C)c(OCCCC(C)(C)C(=O)O)c1`, in test [1], the Potency entry was “inactive”. In test [2] (setting [6]), the Potency entry was “inactive” and the activity change, negative = inhibition is -8.37%.

On to `N=C(N)c1ccc(OCCCCCOc2ccc(C(=N)N)cc2)cc1`, for which the Potency entry in test [1] was “inactive”. Moreover, the Potency in test [2] (setting [6]) was 15.8 µM (active).

`COc1cc2c(cc1OC)C(=O)C(CC1CCN(Cc3ccccc3)CC1)C2` (stereo unspecified): the Potency result in test [1] is “inactive”. The activity change, negative = inhibition in test [2] (setting [6]) is -29.7%.

Take `CN(CCOc1ccc(CC2SC(=O)NC2=O)cc1)c1ccccn1` (stereo unspecified): the Potency result in test [1] is “inactive”. In test [2] (setting [6]), the Potency entry was “inactive” and the activity change, negative = inhibition is -30.2%.

For the molecule `O=c1[nH]c2ccccc2n1CCCN1CCC(n2c(=O)[nH]c3cc(Cl)ccc32)CC1`, the Potency result in test [1] and in test [3] was “inactive” in each case. For the same molecule, the Potency in test [4] is 20.9 µM (active).

In the case of `N[C@@H]1CONC1=O`, the Potency entry in test [1] and in test [2] (setting [6]) was “inactive” each time. For the same molecule, the activity change, negative = inhibition in test [2] (setting [6]) is -2.51%.

As for `CCC1(c2ccccc2)C(=O)NCNC1=O`, the Potency result in test [1] and in test [2] (setting [6]) was “inactive” throughout. In test [2] (setting [6]), the activity change, negative = inhibition is -9.71%.

With `O=C(O)c1cn(C2CC2)c2cc(N3CCNCC3)c(F)cc2c1=O`, the Potency result in test [1] was “inactive”. Also, the activity change, negative = inhibition in test [2] (SARS-CoV-2 pseudovirus cell entry assay, luminescence, at 11.3 µM (top of the series)) is -1.6%; in test [2] (SARS-CoV-2 pseudovirus cell entry assay, luminescence, at 57.1 µM (top of the series)), 4.56%.

With `CCOC(=O)c1ncn2c1CN(C)C(=O)c1cc(F)ccc1-2`, in test [1], the Potency entry is “inactive”. For the same molecule, in test [2] (setting [6]), the Potency result is “inactive” and the activity change, negative = inhibition is -12.9%.

`O=C(O)P(=O)(O)O`: the Potency entry in test [1], in test [2] (setting [6]), in test [5] and in test [4] was “inactive” each time.

With `C=C(c1ccc(C(=O)O)cc1)c1cc2c(cc1C)C(C)(C)CCC2(C)C`, the Potency result in test [1] and in test [2] (setting [6]) was “inactive” each time. Besides, the activity change, negative = inhibition in test [2] (setting [6]) was -6.82%.

As for `COCCCOc1cc(C[C@@H](C[C@H](N)[C@@H](O)C[C@H](C(=O)NCC(C)(C)C(N)=O)C(C)C)C(C)C)ccc1OC`, the Potency entry in test [1] and in test [2] (setting [6]) was “inactive” each time. The activity change, negative = inhibition in test [2] (setting [6]) is -3.02%.

For `CC(O)(CS(=O)(=O)c1ccc(F)cc1)C(=O)Nc1ccc(C#N)c(C(F)(F)F)c1` (stereo unspecified), the Potency result in test [1] and in test [3] was “inactive” throughout.
